# According to PubChem BioAssay AID1981 (Southern Research Specialized Biocontainment Screening …, 2009):
# The whole screen tested about 2,200 compounds, of which about 480 (22%) were called active. The list is a sample of the results. Entries with a potency or affinity are not part of this list. A number with no mark means an inactive call. The rule behind the calls is not given here.
# Assay: S. Typhimurium GFP fluorescence dose response in modified counterscreen for PhoP regulon inhibitor project (AID 1981);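 note: 0% = induced DMSO wells and 100% = uninduced wells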
# Conditions: 4 h; series mostly up to 150 µM; inhibition: at the top concentration
row,Compound,inhibition [%]
1,CC(C)(C)NC(=O)CSc1nnc(-c2ccncc2)o1,2.59
2,COc1ccccc1/C=C1\CCCC2=C1Nc1nnnn1C2c1ccccc1OC (centres undefined),13
3,O=[N+]([O-])c1ccc(NCCCNS(=O)(=O)c2ccccc2)c(Cl)c1,-2.82
4,COC(=O)c1sccc1NC(=O)CSc1ccccc1NS(=O)(=O)c1ccc(Cl)cc1,-3.4
5,CCC(C)C(NC(=O)OCc1ccccc1)C(=O)OCN1C(=O)c2ccccc2C1=O (centres undefined),5.7
6,c1ccc(-c2ncnc3nc4n(c23)CCC4)cc1,-1.03
7,CCn1nnc(-c2ccccc2NC(=O)c2ccc(-n3cnnn3)cc2)n1,-0.33
8,Cc1cc(-c2csc(N)n2)c(C)n1C,-7.84
9,COc1cc(NC(=O)Nc2cccc(Cl)c2)c(OC)cc1NC(=O)CN1CCCCC1,4.21
10,CN(C)CCNc1nc(-c2ccccc2)nnc1C(F)(F)F,-13.8
11,Cc1cc(NCCN2CCOCC2)n2ncc(-c3ccccc3)c2n1,2.32
12,COc1cc(C2SCC(=O)N2c2nnc(C34CC5CC(CC(C5)C3)C4)s2)cc(OC)c1OC (centres undefined),-15.5
13,N#CCC1c2ccccc2CCN1C(=O)Nc1ccc(Cl)cc1 (centres undefined),5.37
14,CC1(C)CC(=O)C=C(Nc2ccc(Br)cn2)C1,-15.5
15,COCCNC(=O)CSCc1c(F)cccc1Cl,-7.74
16,Cc1ccc(C(=O)Oc2cccc(NC(=O)c3cccs3)c2)cc1S(=O)(=O)N1CCOCC1,-13
17,NC(=O)c1ccccc1N=Cc1ccccn1,-4.7
18,Cc1cc(C)cc(NC(=O)CSc2nc3c(c(=O)[nH]2)CN(Cc2ccc(F)cc2)CC3)c1,-13.9
19,COC(=O)C1(O)CC(C(C)C)=NN1C(=O)c1ccc(Cl)cc1 (centres undefined),-1.95
20,Cc1cccc(CN(C)C)c1OC(=O)N(C)C,-0.78
21,Cc1ccc(/C=C2\SC(=S)N(Cc3ccccc3)C2=O)o1,2.23
22,COc1ccc(NC2=Nc3cccc4cccc2c34)cc1,4.87
23,Oc1cccc2ccc[n+](CC(O)Cn3c4ccccc4c4ccccc43)c12 (centres undefined),1.86

row,Compound,inhibition [%]
1,O=C(CSc1ncnc2ccccc12)Nc1cc(S(=O)(=O)N2CCCCC2)ccc1Cl,-3.66
2,COc1ccc(NS(=O)(=O)c2cc(C)ccc2NC(=O)c2cc(C)oc2C)cc1,-2.27
3,COc1ccc(C)cc1C(=O)CCC(=O)Nc1ccccc1N1CCOCC1,6.84
4,O=C(CN1CCC(NC(=O)c2cccc(F)c2)CC1)NCc1ccccc1F,-13.7
5,CCCOc1ccc(C(=O)N2CCCC2C(=O)O)cc1 (centres undefined),16.7
6,CCCOc1ccc(C(=O)CCC(=O)OCC(=O)N2CC(=O)Nc3ccccc32)cc1,16.2
7,CCn1cc(C(=O)NCc2ccncc2)c(=O)c2cc(F)c(N3CCN(C(=O)c4ccco4)CC3)cc21,-5.18
8,O=C(Nc1nc(-c2ccncc2)cs1)C1c2ccccc2Oc2ccccc21,34.1
9,O=C1c2[nH]nc(-c3ccccc3O)c2C(c2ccc(F)cc2)N1Cc1ccco1 (centres undefined),-28.4
10,CCCCNC(=O)OC1CCS(=O)(=O)C1 (centres undefined),3.96
11,COC(=O)c1ccccc1NC(=O)NCc1ccc2c(c1)OCO2,-10.6
12,O=C(CN1CCCCCC1)Nc1cccc(Br)c1,-1.83
13,C=CCSc1nnc(-c2ccc(Cl)cc2Cl)o1,-8.96
14,CCCCCOc1ccc(NC(=O)C(=O)NCCC2=CCCCC2)cc1,-0.5
15,Cc1ccc(OCC(=O)N2CCN(S(=O)(=O)c3ccccc3)CC2)c([N+](=O)[O-])n1,-21.7
16,Cc1nc(CC(=O)c2ccc(O)cc2O)cs1,-4.6
17,CCc1c(C)c2cc(Cl)c(O)c(CN3CCCCC3)c2oc1=O,6.99
18,Cc1onc(-c2c(F)cccc2Cl)c1C(=O)Nc1cccc(Cn2cccn2)c1,5.52
19,NC(CSC12CC3CC(CC(C3)C1)C2)C(=O)O (centres undefined),-3.86
20,Cn1c(CN2CCCCC2)nc2cc(NS(=O)(=O)c3ccc(Cl)cc3)ccc21,-5.37
21,COc1ccc2c(c1)[nH]c1c(N3CCN(Cc4ccc5c(c4)OCO5)CC3)ncnc12,-3.88
22,O=C(NCCNc1ccc([N+](=O)[O-])cc1C(F)(F)F)c1ccc(F)cc1,16.8
23,COCCNS(=O)(=O)c1cccn1-c1ncc(C(F)(F)F)cc1Cl,8.31

row,Compound,inhibition [%]
1,CCCCn1c(SCC(=O)Nc2nnc(CC)s2)nc2c1c(=O)n(C)c(=O)n2C,4.13
2,CCn1nc(C(=O)NCc2ccco2)c(Cl)c1Cl,-22.6
3,Cc1cccc(C(=O)NC(=S)Nc2ccc(N3CCOCC3)cc2)c1,-7.74
4,CCOC(=O)CSc1n[nH]c(NC(=O)c2cccc(C)c2)n1,-1.32
5,Cc1cc(C)c2nc(NNC(=O)c3ccc(S(=O)(=O)N4CCc5ccccc5C4)cc3)sc2c1,16.8
6,O=C(O)CCCCCN1C(=O)c2ccc(C(=O)O)cc2C1=O,-6.65
7,O=C(/C=C/c1ccccc1Cl)c1ccccc(=O)c1O,7.68
8,Cc1ccc(NC(=O)c2ccccc2)s1,17
9,CC1=C(C(=O)Nc2cccnc2)C(c2ccccn2)n2nnnc2N1 (centres undefined),11
10,Cc1cccnc1NC(=O)CCCN1C(=O)c2ccccc2C1=O,-17
11,CC(=O)c1cccc(NC(=O)Nc2cccs2)c1,8.26
12,CC1(C)CC(=O)C=C(Nc2ccccc2NC(=O)c2cnccn2)C1,-16
13,COc1ccc(N2CCN(C(=O)Nc3ccc(S(=O)(=O)N(C)C)cc3)CC2)cc1,-4.18
14,Cc1ccc(S(=O)(=O)N(CC(=O)N=Nc2c(O)[nH]c3ccccc23)c2ccc(C)c(C)c2)cc1,-1.5
15,NC(N)=Nc1nc(C2COc3ccccc3O2)cs1 (centres undefined),6.56
16,O=C(CSCc1nc2ccccc2[nH]1)Nc1ccc2ccccc2c1,9.39
17,COc1cc(CNCc2ccccn2)ccc1OCC(=O)NC(C)(C)C,-6.14
18,O=S(=O)(/N=C(/Nc1cccc2ccccc12)c1ccccc1)c1cccs1,-14.9
19,FC(F)(F)COc1nc(OCC(F)(F)F)nc(N2CCN(c3ccccc3)CC2)n1,-12.4
20,COc1cccc(C2CC(=O)Nc3cc(OC)c(OC)c(OC)c32)c1OC (centres undefined),-9.55
21,COCCn1c(-c2ccccc2F)n[nH]c1=S,-1.15
22,C1=C(CCNc2ncnc3c2[nH]c2ccccc23)CCCC1,-1.64
23,COc1ccc(C(=O)NCCC2=CCCCC2)cc1OC,13.9

row,Compound,inhibition [%]
1,O=C(NC1CCCCC1)n1c(=O)oc2ccc(Cl)cc21,19.4
2,COc1ccc(C2C(C(=O)c3cccs3)=C(O)C(=O)N2c2nnc(C)s2)cc1OC (centres undefined),-14.3
3,Nc1ccc2c(c1)C(=O)N(CC1CCCO1)C2=O (centres undefined),-4.44
4,c1ccc(CNc2c3c(nc4ccccc24)CCC3)cc1,-11.6
5,Cc1cccc(Nc2c3c(nc4ccccc24)CCC3)c1,7.15
6,CCOc1ccc(Nc2nc(NCCN3CCOCC3)nc(OC)n2)cc1,-4.02
7,Cc1cccc(N2CCc3c2nc2ccccc2c3N)c1,3.75
8,CCOC(=O)c1cnc2ccccc2c1Nc1ccc2c(c1)OCCO2,4.99
9,Cc1cccc(Nc2nc(N)nc(CN3CCN(c4ccccc4)CC3)n2)c1,6.77
10,Oc1cccc(Nc2c3ccccc3nc3ccccc23)c1,29.4
11,CCc1ccc(Nc2nc(N)nc(CSc3nc4ccccc4s3)n2)cc1,10.7
12,CC1(C)CC(=O)C(C=Nc2ccc(Cl)cn2)=C(O)C1,-4.41
13,Cc1cc(C)n(-c2ccc(C(=O)OCC(=O)Nc3ccc([N+](=O)[O-])cc3)cc2)n1,-5.1
14,O=C(NCCc1ccc(Cl)cc1)/C(=C/c1cccnc1)NC(=O)c1ccccc1,-15.3
15,S=C(NCc1cccnc1)Nc1cccc(Cl)c1,-0.39
16,CCOc1ccc(S(=O)(=O)Nc2ccc(C(=O)N/N=C/c3c(C)nn(-c4ccccc4)c3N3CCCC3)cc2)cc1,-6.55
17,Cc1cccc(NC(=O)Cn2c(/C=C/c3ccccc3)nc3ccccc32)c1,-10.8
18,CC1CCCCN1Cc1cnc(Cl)s1 (centres undefined),2.45
19,Cc1ccc2nc(Cc3ccc(N)cc3)[nH]c2c1,9.83
20,Cc1ccc(-c2csc(N=C(N)N)n2)c(C)c1,30.2
21,Cc1ccc(-c2nc3ccccc3s2)cc1S(=O)(=O)N1CCCC1,-11.2
22,Cn1c(SCC(=O)N2c3ccccc3CCc3ccccc32)nnc1-c1cc2ccccc2cc1O,34.6
23,O=S(=O)(NC1=NCCCCC1)c1cccs1,2.48

row,Compound,inhibition [%]
1,Cc1ccc(NC(=O)C2CC(=O)NC(N3CCCCC3)=N2)cc1Cl (centres undefined),0.62
2,Cc1nn(CCOc2ccccc2)c(=O)n1-c1ccc(F)cc1,-5.37
3,CC(Cc1ccccc1Sc1ccccc1O)N(C)C (centres undefined),-3.13
4,CC(CCc1ccccc1)NC(=O)c1ccccc1 (centres undefined),-1.11
5,CC(C)CCn1c(SCC(=O)N2CC(=O)Nc3ccccc32)nc2scc(-c3cccs3)c2c1=O,0.62
6,O=C(O)C1(P(=O)(c2ccccc2)c2ccccc2)CCC1,-20.8
7,N#Cc1c(-c2ccccc2)ccn(Cc2cccc(Cl)c2)c1=O,0.47
8,COc1ccc(-c2nc3ncccc3n2O)cc1,-14.9
9,Nc1ccccc1NC1=CC(=O)CC(c2ccco2)C1 (centres undefined),3.13
10,CCn1cc(C(=O)O)c(=O)c2cnc(N3CCN(C(=S)NC(=O)c4ccc(Cl)cc4)CC3)nc21,-19.7
11,CCn1cc(C(=O)OCC(=O)Nc2ccc(S(=O)(=O)N3CCCC3)cc2)c(=O)c2ccc(C)nc21,-9.11
12,COc1ccccc1N1CCN(C(=O)CSc2nc3ccccc3o2)CC1,5.8
13,O=C(O)Cn1cc(C(=O)c2ccco2)c2ccccc21,-6.5
14,O=S(=O)(c1ccc(S(=O)(=O)N2CCN(C/C=C/c3ccccc3)CC2)cc1)N1CCCC1,-21.5
15,NS(=O)(=O)c1ccc(Nc2nc(-c3ccc(O)cc3)cs2)cc1,-5.72
16,Fc1cccc(NCc2cn3ccccc3n2)c1,0.65
17,CNc1nnc(-c2cccc(N(C)C)c2)s1,-1.85
18,COC(=O)c1c(C)[nH]c(C(C)=O)c1C,-4.71
19,COc1ccc2c(c1)C1C=CCC1C(c1cc3c(cc1Br)OCO3)N2 (centres undefined),26.4
20,COc1ccc(C(=O)N2CCc3cc(OC)c(OC)cc3C2)cc1OC,-2.44
21,COc1ccc(S(=O)(=O)N2CCN(Cc3ccccc3)CC2)cc1,1.55
22,COc1ccc(C(=O)On2c(-c3ccc(Br)cc3)nc3ccccc3c2=O)cc1,6.84
